This is an account of results in PubChem BioAssay.

Several values for one entry are separate records, joined by “and”; a condition that tells them apart may be missing. Equal values may be shown once. Activity calls are given as the source filed them.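 The calls were made as follows, unless noted: active = compounds whose cell count with miR-34 switched on is under 0.7 times the count with it off; inactive = the rest.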

Experiment [1] in a line: Wnt pathway potentiators raising nuclear beta-catenin – imaging, WNT3A-conditioned medium, mouse C2C12, NPC library, primary screen (AID 1117326; in the data active = nuclear beta-catenin stimulation mostly above about 4.2%, no sharp cut-off; inactive = mostly below about 10%; also: reference of the scale not given here). The following applies: stronger effect = higher value.
Experiment [2] in a line: stimulators of insulin release from INS-1E, primary screen, cell-based, 5 mM glucose, NPC library (AID 1117329;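 active = compound raises insulin release from rat beta cells at 5 mM glucose, no numeric limit stated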; also: reference of the scale not given here). To be noted: rat INS-1E insulin secretion, at 10 µM, stronger effect = higher value.
The nature of experiment [3]: growth inhibition of GSK3B-pretreated HCT116 cells – cell-based, CellTiter-Glo, 0.2 to 20 µM (AID 1117336;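 active = compounds lowering colon cancer cell viability after pretreatment blocking the GSK3B kinase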). To be noted: HCT116 viability after GSK3B inhibitor, at 20 µM, stronger effect = higher value.
The nature of experiment [4]: inhibition of endothelial tube formation, primary screen, imaging, VEGF stimulated, CD31 staining, tube area, NPC library (AID 1117340;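 active = compound that reduces growth-factor-driven endothelial tube area in a mixed cell culture, no cutoff stated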). To be noted: VEGF-stimulated ADSC/ECFC co-culture, at 10 µM, stronger effect = higher value.
Experiment [5] in a line: GLP1 release stimulators, primary, NCI-H716, NPC library (AID 1117341;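 active = compound raises GLP1 secretion from the human gut endocrine cells, with no numeric limit stated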; also: reference of the scale not given here). To be noted: NCI-H716 cells, at 10 µM, stronger effect = higher value.
Experiment [6] can be described thus: HCT116 colon cancer cell growth inhibition, primary screen, CellTiter-Glo luminescence, NPC library (AID 1117342;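 active = compounds that lower survival of HCT116 colon cancer cells in the luminescence readout, no numeric limit stated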). To be noted: at 20 µM (top of the series).
Experiment [7] can be described thus: reduced SW480 viability measured with CellTiter-Glo, NPC library, primary (AID 1117343;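 active = compounds that lower viability of the colon cancer cells in the luminescence readout, with no numeric limit stated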). To be noted: CellTiter-Glo luminescence; at 20 µM (top of the series) unless noted.
The nature of experiment [8]: NPC library primary testing for decreased DLD-1 cell viability via CellTiter-Glo (AID 1117346;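 active = compounds that lower survival of DLD-1 colon cancer cells in the luminescence readout, no cutoff given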). The following applies: DLD-1 viability, CellTiter-Glo luminescence; at 20 µM (top of the series).
A short description of experiment [9]: viability loss with induced miR-34 in A549 – imaging, A549 dox-inducible miR-34, nuclei and caspase counts, primary screen (AID 1347080). The following applies: A549 miR-34 inducible, Hoechst nuclei count, 48 h.
Experiment [10] can be described thus: blockers of cellular phospholipid synthesis – cell-based, LOPAC library, screen 4, primary screen (AID 1347384; call rule not given here). The following applies: animal cells, phospholipid biosynthesis inhibition screen; at 10 µM.
Experiment [11] can be described thus: MELAS cybrid and Rieske KO viability enhancers – cell-based, MELAS cybrids, Rieske KO mouse fibroblasts, CellTiter-Glo, primary screen (AID 1508586;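 active = mean z-score across replicates of 1.96 or higher in either the MELAS or the Rieske mutant cell line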;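 also: z relative to plate mean and SD of compound and empty wells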). To be noted: low glucose.
The nature of experiment [12]: galactose survival enhancers in mitochondrial complex I cybrids – cell-based, galactose medium, ATP luminescence, primary screen (AID 1645843;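 active = z-score of at least 1.8 in each of two replicates, scored against plate mean and spread of sample wells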;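 also: positive z means more ATP and so rescue of galactose-driven cybrid death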). To be noted: complex I mutant cybrid cells, 72 h, stronger effect = higher value.
Experiment [13] is described as follows: P. berghei load reduction in hepatocytes – cell-based, HepG2, luciferase luminescence, HepG2 viability, primary screen (AID 624349; in the data active = parasite load remaining mostly below about 12%, no sharp cut-off; inactive = mostly above about 10%;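 also: 100% = mean of DMSO negative control wells on the same plate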). To be noted: P. berghei liver stage in HepG2, luciferase luminescence, concentration not given here; parasite load remaining: stronger effect = lower value; viability: measured here: HepG2 viability without parasites.
Setting [14] is: stronger effect = lower value, cell number ratio, induced over uninduced.
Setting [15] is: measured here: relative caspase fold change +Dox/-Dox.
[16] abbreviates: measured here: total cells with miR-34 induction, stronger effect = lower value.
The mark [17] stands for this setting: measured here: total cells without miR-34 induction.
[18] abbreviates: MELAS cybrid survival, CellTiter-Glo 48 h, stronger effect = higher value.
Where [19] appears, read: Rieske KO mouse fibroblast survival, CellTiter-Glo 72 h.

With `NC(=O)c1cn(Cc2c(F)cccc2F)nn1`, the nuclear beta-catenin stimulation in experiment [1] (at 10 µM) was 0.5% (inactive); in experiment [1] (stimulation, at 2 µM), 2.9%. In addition, the insulin secretion stimulation in [2] was -2.7% (inactive). For the same compound, the viability decrease in [3] is -3.55% (inactive). The tube area decrease in experiment [4] was -8.7% (inactive). For the same compound, the GLP1 secretion stimulation in experiment [5] is -0.1% (inactive). For the same compound, the inhibition of viability in [6] was 18.7% (inactive). Further, the viability decrease (inhibition) in [7] is 11.5% (inactive); in [8] it was 5.25% (inactive). For the same compound, the fold change in experiment [9] (setting [14]) is 1.05 (inactive) and 0.933 (inactive); in [9] (setting [15]), 0.739 and 0.557. For the same compound, the cell count in experiment [9] (setting [16]) is 10500 and 8320; in experiment [9] (setting [17]), 10000 and 8930. Further, in [10], the call was inactive. In addition, the results for the z-score in experiment [11] (setting [18]), in experiment [11] (setting [19]) and in [12] were -0.0452 (inactive), -0.156 and 0.155 (inactive), respectively.
Turning to `OCCN1CCN(CCCN2c3ccccc3C=Cc3ccccc32)CC1`, the nuclear beta-catenin stimulation in experiment [1] (at 10 µM) is -0.5% (inactive); in experiment [1] (stimulation, at 2 µM), 1.3%. Further, the insulin secretion stimulation in experiment [2] was 13.8% (inactive). Further, the viability decrease in [3] was 5.9% (inactive). Also, in [4], the tube area decrease is 15% (inactive). Besides, the GLP1 secretion stimulation in experiment [5] was 2% (inactive). Also, the inhibition of viability in [6] was 56.9% (active). Also, the viability decrease (inhibition) in [7] was 80.2% (active); in experiment [8], 37.9% (inactive). Also, the fold change is 1 (inactive) in experiment [9] (setting [14]) and 2.29 in experiment [9] (setting [15]). For the same compound, the figures for the cell count in experiment [9] (setting [16]) and in experiment [9] (setting [17]) were 8600 and 8590, respectively. Moreover, the compound was called inactive in experiment [10]. Moreover, the z-score is -0.305 (inactive) in experiment [11] (setting [18]), -0.132 in [11] (setting [19]) and -0.685 (inactive) in experiment [12].
With `CCN1CCc2nc(N)oc2CC1`, the nuclear beta-catenin stimulation in [1] (at 10 µM) is -1.7% (inactive); in [1] (stimulation, at 2 µM) it was 0.3%. Further, the insulin secretion stimulation in experiment [2] is 0.4% (inactive). Moreover, in experiment [3], the viability decrease was 2.7% (inactive). Moreover, in [4], the tube area decrease was 1.7% (inactive). Besides, the GLP1 secretion stimulation in [5] is -1.2% (inactive). Moreover, in experiment [6], the inhibition of viability was 5.2% (inactive). In addition, the viability decrease (inhibition) is -29.1% (inactive) in experiment [7] and -18% (inactive) in experiment [8]. Besides, the results for the fold change in [9] (setting [14]) and in experiment [9] (setting [15]) were 1.02 (inactive) and 1.71, respectively. In addition, the cell count in experiment [9] (setting [16]) was determined as 10300; in experiment [9] (setting [17]) it was 10100. The call in [10] was inactive. Further, in experiment [12], the z-score was 0.29 (inactive).
On to `OCCN1CCN(CC/C=C2/c3ccccc3Sc3ccc(C(F)(F)F)cc32)CC1`, for which the parasite load remaining in experiment [13] was 69.9% (inactive). The same compound displayed a viability in [13] of 81%. The nuclear beta-catenin stimulation is -1.3% (inactive) in experiment [1] (at 10 µM) and 14.5% in [1] (stimulation, at 2 µM). Besides, the insulin secretion stimulation in experiment [2] is 10.7% (inactive). Besides, the viability decrease in experiment [3] was 120% (active). Also, the tube area decrease in experiment [4] is 88.3% (active). In [5], the GLP1 secretion stimulation is 69.1% (active). For the same compound, the inhibition of viability in experiment [6] was 126% (active). Further, the viability decrease (inhibition) in [7] was 167% (active); in experiment [8] it was 102% (active). For the same compound, the fold change in experiment [9] (setting [14]) was 1.1 (inactive); in experiment [9] (setting [15]), 1.38. Moreover, the cell count in experiment [9] (setting [16]) was found to be 6940; in experiment [9] (setting [17]), 6310. Further, the compound was called inactive in experiment [10]. In addition, the z-score in experiment [12] was -1.04 (inactive).
In the case of `O=S(=O)(O)Oc1ccc(C(c2ccc(OS(=O)(=O)O)cc2)c2ccccn2)cc1`, the nuclear beta-catenin stimulation in [1] (at 10 µM) was -1.8% (inactive); in experiment [1] (stimulation, at 2 µM) it was 1.7%. For the same compound, in [2], the insulin secretion stimulation is -1.2% (inactive). Moreover, the viability decrease in experiment [3] was -2.3% (inactive). Also, the tube area decrease in [4] was 11.8% (inactive). In experiment [5], the GLP1 secretion stimulation is 1.3% (inactive). Moreover, the inhibition of viability in experiment [6] was -5.5% (inactive). The viability decrease (inhibition) was -2.2% (inactive) in [7] and -5.9% (active) in experiment [8]. Besides, the fold change in [9] (setting [14]) was 0.9 (inactive); in [9] (setting [15]), 1.41. Besides, the cell count was found to be 8720 in [9] (setting [16]) and 9690 in [9] (setting [17]). The z-score is -0.185 (inactive) in experiment [11] (setting [18]) and -0.14 in experiment [11] (setting [19]).
For `COC(=O)C1=C(C#N)NC(C)=C(C(=O)OC(C)C)C1c1cccc([N+](=O)[O-])c1` (stereo unspecified), the nuclear beta-catenin stimulation in [1] (at 10 µM) is -1.3% (inactive); in [1] (stimulation, at 2 µM), 2.3%. The insulin secretion stimulation in [2] is -0.1% (inactive). In experiment [3], the viability decrease was 9.8% (inactive). Besides, the tube area decrease in [4] is 9.9% (inactive). Further, in [5], the GLP1 secretion stimulation is -3.9% (inactive). Further, in experiment [6], the inhibition of viability is 56.2% (active). Moreover, the results for the viability decrease (inhibition) in experiment [7] and in [8] were 65.8% (active) and 29.6% (active), respectively. Also, the fold change in [9] (setting [14]) is 0.976 (inactive); in experiment [9] (setting [15]) it was 0.643. Further, the cell count in experiment [9] (setting [16]) was determined as 7820; in [9] (setting [17]), 8010. For the same compound, the z-score is -0.465 (inactive) and 0.607 (inactive) in experiment [11] (setting [18]); 0.162 and 0.638 in experiment [11] (setting [19]).
